Reference: PubChem BioAssay (Tox21)
Records with an inconclusive call do not appear. Entries that show only a call come without a potency. Values without a mark were called inactive. Calls of active or inactive are those of the source. The call rests on the fitted dose curve; in most records, active means well fitted activation curve with a large enough effect in the repeat runs; inconclusive means weak or mixed curves; inactive means flat fitted curve, though single readings scatter.

experiment: A CellTox Green Cytotoxicity Assay to monitor cytotoxicity in HepG2 cells - 40 hour (AID 1224879); conditions: CellTox Green fluorescence; series mostly up to 76.8 µM; further: nearly all actives have a fitted effect of over 40% in size
Source text: National Center for Advancing Translational Sciences [NCATS]
NIH Chemical Genomics Center [NCGC]
U.S. Environmental Protection Agency [EPA]
National Institutes of Environmental Health Sciences [NIEHS]
National Toxicology Program [NTP]
Cell-based models are critical for drug discovery. Determining the natural cytotoxic effects resulting from test compounds is an essential research activity. A CellTox Green Cytotoxicity Assay to monitor cytotoxicity in real time of continues cell culture during 40 hours of the compound treatment was used to screen Tox21 10K library compounds in HepG2 cells. CellTox Green Cytotoxicity Assay is a nonlytic, homogeneous, biofluorescent method to measure cytotoxicity in cell culture after experimental manipulation. The assay system uses a proprietary asymmetric cyanine dye that is excluded from viable cells but preferentially stains the dead cell's DNA. […] Viable cells produce no appreciable increases in fluorescence. Therefore, the fluorescence signal produced by the binding interaction with dead cell DNA is proportional to cytotoxicity.
The mixture of HepG2 cell suspension and reagents were dispensed at 600cells/6 ul/well in 1536-well tissue culture treated black solid bottom plates using a Multidrop dispenser. After the assay plates were incubated at a 37 C/5% CO2 incubator for 5 hours, 23 nL of compounds dissolved in DMSO, positive and negative controls was transferred to the assay plate by a pintool work station. The plates were incubated at 37 C for 40 hours. The fluorescence intensity were measured at 0h, 8h, 16h, 24h, 32h and 40h time points using ViewLux plate reader during compound treatment.
Potency means the concentration at half of the fitted maximal effect.

| SMILES | Potency | cytotoxicity increase |
| --- | --- | --- |
| CCN(CC)CC(=O)Nc1c(C)cccc1C(=O)OC | inactive |  |
| C[C@H](CS)C(=O)N1CCC[C@H]1C(=O)O | inactive |  |
| O=C(/C=C/c1ccc([N+](=O)[O-])cc1)c1ccccc1 | 21.9 µM (active) |  |
| O=C(c1ccccc1)C1CCC1 | 27.5 µM (active) |  |
| CC(C)CC(O)CC(C)C | inactive |  |
| CCOC(=O)Oc1ccc(CCNC(=O)[C@H](CCSC)NC(C)=O)cc1OC(=O)OCC | inactive |  |
| Cc1cn([C@H]2C[C@H](F)[C@@H](CO)O2)c(=O)[nH]c1=O | inactive |  |
| C1=CCC2CC=CC2C1 (stereo not given) | inactive |  |
| O=C(O)c1cc(Cl)cc(Cl)c1O | inactive |  |
| CCCOC(=O)c1c(Cl)c(Cl)c(Cl)c(Cl)c1C(=O)OCCC | inactive |  |
| CC/C=C\C/C=C\C/C=C\CCCCCCCC(=O)OCC | inactive |  |
| COC(CC(C)CCCC(C)(C)O)OC (stereo not given) | inactive |  |
| NC(=O)c1ccccc1[N+](=O)[O-] | inactive |  |
| CC(=O)OCC1=C(C(=O)O)N2C(=O)[C@@H](NC(=O)CSc3ccncc3)[C@H]2SC1 | inactive |  |
| FC(F)(F)C(F)(F)C(F)(F)C(F)(F)CCI | inactive |  |
| CC1=C2[C@@H]([C@H](C)CC[C@H]2/C=C(\C)C(=O)O)[C@H](O)C1 | inactive |  |
| COc1cc(NS(=O)(=O)c2ccc(N)cc2)nc(C)n1 | inactive |  |
| CSCC[C@H](NC(=O)[C@H](Cc1c[nH]c2ccccc12)NC(=O)CCNC(=O)OC(C)(C)C)C(=O)N[C@@H](CC(=O)O)C(=O)N[C@@H](Cc1ccccc1)C(N)=O | inactive |  |
| O=C1c2ccccc2C(=O)c2c(O)ccc(O)c21 | 24.5 µM (active) |  |
| NC(=O)CCCCC(N)=O | inactive |  |

| SMILES | Potency | cytotoxicity increase |
| --- | --- | --- |
| CNCc1ccc(NC(=O)c2c[nH]c3c2C(=O)CCC3)cc1 | inactive |  |
| CCCCCCCCCCCCCOC(=O)CCSCCC(=O)OCCCCCCCCCCCCC |  | -4.11% [at 15.8 µM] |
| CC(=O)OCCC(C)CC(C)(C)C (stereo not given) | inactive |  |
| O=C(O)CNC(=O)c1ccccc1I | inactive |  |
| CC(C(=O)O)c1ccc(C(=O)c2cccs2)cc1 (stereo not given) | inactive |  |
| O=C1NC(=O)c2cccc3cccc1c23 | inactive |  |
| CCOC(=O)C(C)O (stereo not given) | inactive |  |
| Cc1ccc(S(=O)(=O)NC(=O)NC2CCCCC2)cc1 | inactive |  |
| O=P(O)(O)Oc1ccccc1 | inactive |  |
| Cc1cccc2sc(N)nc12 | inactive |  |
| COC(=O)CC(C(C)=O)C(=O)OC (stereo not given) | inactive |  |
| CCCCCCCC/C=C\CCCCCCCC(=O)OCCO | inactive |  |
| CC(CO)(CO)C(=O)O | inactive |  |
| Cc1cc([N+](=O)[O-])ccc1N | inactive |  |
| CCC(CO)(CO)CO | inactive |  |
| Nc1ccn([C@H]2CS[C@@H](CO)O2)c(=O)n1 | inactive |  |
| CNc1c2c(nn1C)CCCC2 | inactive |  |
| CCCCOCCOC(=O)c1cccnc1 | inactive |  |
| CCCC(=O)OC(=O)CCC | inactive |  |
| CC(C)(C)CCCCCCOC(=O)c1ccccc1C(=O)OCCCCCCC(C)(C)C | inactive |  |
